FLuc inh – blocks purified firefly luciferase enzyme activity; 76,000 compounds, 2.5% hits; purified P. pyralis luciferase, luminescence, biochemical; AID 1347043; Potency, µM (titrated, usually from 115 µM), most hits filed as inhibitors; P08659; also: nearly all actives have a fitted effect of over 65% in size
Target sequence (P08659 whole entry, looked up): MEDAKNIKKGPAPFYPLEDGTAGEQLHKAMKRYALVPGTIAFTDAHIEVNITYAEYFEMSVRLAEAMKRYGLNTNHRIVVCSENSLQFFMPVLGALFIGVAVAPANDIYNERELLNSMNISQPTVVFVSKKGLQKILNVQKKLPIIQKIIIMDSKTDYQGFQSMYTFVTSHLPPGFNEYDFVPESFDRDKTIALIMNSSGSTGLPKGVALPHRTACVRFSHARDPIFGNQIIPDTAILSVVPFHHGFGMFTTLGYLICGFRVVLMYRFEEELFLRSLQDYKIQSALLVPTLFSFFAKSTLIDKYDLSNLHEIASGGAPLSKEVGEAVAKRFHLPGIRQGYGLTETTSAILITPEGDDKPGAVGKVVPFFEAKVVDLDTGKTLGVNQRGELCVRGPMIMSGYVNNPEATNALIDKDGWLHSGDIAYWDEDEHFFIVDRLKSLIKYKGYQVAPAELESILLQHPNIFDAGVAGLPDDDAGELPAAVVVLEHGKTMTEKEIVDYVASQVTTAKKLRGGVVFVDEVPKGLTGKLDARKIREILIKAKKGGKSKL
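Purified P. pyralis luciferase (10nM final) in 50mM Tris acetate pH 7.5, 10mM Mg acetate, 0.01% Tween-20, 0.05% BSA with 10uM D-luciferin and 10uM ATP. Compounds titrated qHTS. Luminescence imaged on CCD.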
HEK cytotox – HEK 293 cell cytotoxicity | HEK 293 viability, ATP luminescence (CellTiter-Glo), 48-72 h | Potency, µM (highest dose often 115 µM), without a hit: at the highest dose activity change, negative = cytotoxicity, usual class: inhibitors | 94,000 compounds, 6.6% hits; also: nearly all actives have a fitted effect of over 60% in size
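Read-out: CellTiter-Glo ATP luminescence. Cells: HEK 293, 250 cells/well. Exposure: 48 or 72 hr, 37 degree Celsius.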
3T3 cytotox – NIH 3T3 cell cytotoxicity. Potency, µM (highest dose often 96.7 µM), for the others: at the top dose activity change, negative = cytotoxicity, most hits filed as inhibitors. 94,000 compounds, 4.3% hits. NIH 3T3 viability, CellTiter-Glo ATP luminescence, 48-72 h; also: nearly all actives have a fitted effect of over 55% in size
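Mouse fibroblast NIH 3T3 cells, 400 per well, received compound via pintool and were incubated for 48 or 72 hr prior to CellTiter-Glo ATP luminescence measurement.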
NPR1 antag – blocks ANP-stimulated signaling of human Npr1 receptor; P16066; Potency, µM (titrated, usually from 46.3 µM), inactives show at the top dose activity change, negative = inhibition, hits mostly inhibitors; AID 1347048; HEK293 hNpr1 GloSensor cGMP, ANP-stimulated luminescence; 76,000 compounds, 1.6% hits; calls by dose curve; also: nearly all actives have a fitted effect of over 60% in size
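HEK293 cells stably expressing human Npr1 and cGMP GloSensor pGS-40F, loaded 2 h with 2% GloSensor reagent, given compound 30 min at room temperature. Luminescence read before and 20 min after 0.1 nM hNppA.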
GPT2 inhibitor – GPT2 alanine aminotransferase inhibition | Q8TD30 | Recombinant GPT2, coupled pyruvate oxidase/HRP Amplex Red fluorescence | Potency, µM (top dose mostly 57.7 µM), without a hit: top-dose activity change, negative = inhibition, actives largely listed as inhibitors | 100,000 compounds, 0.25% hits | AID 1671188; also: nearly all actives have a fitted effect of over 60% in size
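Recombinant GPT2 (10ng/uL) with 250uM a-KG and 2mM L-alanine, 30 min at room temperature, in HEPES pH 7.5 buffer. Pyruvate detected by pyruvate oxidase/HRP/Amplex Red fluorescence after 30 min in the dark; AOA (50uM) as positive control.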
* marks the source's active call; other numbers are inactive results; ! = not active in a repeat; [ ] = dose if it differs, or a comment. Compounds with a hit are over-represented: about 10% of the library has one in this group of screens. Unless noted, calls follow the shape of the dose curve; as a rule, active = well fitted curve in the direction sought with a large enough effect; inconclusive = small, poorly fitted or top-dose-only effect, or another doubt; inactive = no such curve, though single readings can be large; an effect the other way counts as inactive or inconclusive. % is scaled to controls: 0 for no effect and ±100 for the full control effect; potency is read from the fitted curve at half-maximal effect.

Cc1ccc(-c2ccccc2CN2CCN(C(=O)c3ccccc3C)CC2)cc1Cl was read as HEK cytotox inconclusive, 3T3 cytotox inconclusive and GPT2 inhibitor -6%.
For Cn1nc(CN2CCOCC2)c2c1CCN(S(=O)(=O)c1ccccc1)C2 the results were HEK cytotox -9%, 3T3 cytotox -26% and GPT2 inhibitor inactive.
`Cn1cc(C(O)c2nc(Nc3ccc(OC(F)(F)F)cc3)n[nH]2)cn1` (configuration not stated) gave FLuc inh inactive, HEK cytotox 112µM*, 3T3 cytotox inconclusive, NPR1 antag 1%[70.6 µM] and GPT2 inhibitor 2%[88.5 µM].
For COc1ccc(-c2cc(N3CCCC(NC(=O)c4ccc(N(C)C)cc4)C3)n[nH]2)cc1 (configuration not stated) the results were FLuc inh 7.1µM*, HEK cytotox 45µM*, 3T3 cytotox inconclusive, NPR1 antag -24% and GPT2 inhibitor inactive.
For COc1ccc(-c2ccccc2C(=O)N2CCC(NC(=O)c3ccccc3OC)CC2)nn1 the results were HEK cytotox 0% and 3T3 cytotox 1%.
Cn1cnc(S(=O)(=O)N2CCCCC2c2noc(COCc3ccc(F)cc3)n2)c1 (configuration not stated) was read as HEK cytotox inconclusive, 3T3 cytotox -16% and GPT2 inhibitor 3%.
Screening Cc1nnc(-c2cc(-c3cccc(F)c3)ccn2)n1Cc1ccccc1 returned FLuc inh inactive, HEK cytotox 89µM*, 3T3 cytotox inconclusive, NPR1 antag 1%[70.6 µM] and GPT2 inhibitor inactive.
For Cc1ccc(C(=O)N2CCCC3(COc4ccccc4C(=O)N3)C2)cc1 (configuration not stated) the results were FLuc inh inactive, HEK cytotox 63µM*, 3T3 cytotox inconclusive, NPR1 antag -15%[70.6 µM] and GPT2 inhibitor inactive.
`O=C(Nc1cccc(Cl)c1)c1ccc2oc(-c3ccccn3)nc2c1` gave HEK cytotox inconclusive, 3T3 cytotox -24% and GPT2 inhibitor -3%.
For CCN(CC)C(=O)c1cccc(-c2ccc(OCCn3ccnc3)cc2)c1 the results were FLuc inh inactive, HEK cytotox 45µM*, 3T3 cytotox inconclusive, NPR1 antag -25% and GPT2 inhibitor -2%.
`Cc1cn2nc(C(=O)N3CCC(NC(=O)c4cc(Cl)ccc4F)CC3)cc2c(=O)[nH]1` gave FLuc inh inactive, HEK cytotox 5%, 3T3 cytotox 2%, NPR1 antag 0% and GPT2 inhibitor inactive.
`COc1ccc(OC)c(CN2CCNc3cnc(OCc4cccnc4)cc3C2)c1` gave FLuc inh inactive, HEK cytotox inconclusive, 3T3 cytotox inconclusive, NPR1 antag -11%[70.6 µM] and GPT2 inhibitor inactive.
`COCCc1noc([C@@H]2CN(Cc3ccc(F)cc3)C[C@H]2CO)n1` gave FLuc inh inactive, HEK cytotox inactive, 3T3 cytotox 2%, NPR1 antag 2% and GPT2 inhibitor inactive.
`COc1ccc(-c2noc(Nc3cc(OC)cc(OC)c3)n2)cc1` gave FLuc inh inconclusive, HEK cytotox inconclusive, 3T3 cytotox inconclusive, NPR1 antag -17% and GPT2 inhibitor 5%.
`COc1ccc(CC(=O)NC2CCCN(c3cc(-c4ccc(F)cc4)[nH]n3)C2)cc1` (configuration not stated) gave FLuc inh inactive, HEK cytotox -10%, 3T3 cytotox 0%, NPR1 antag -3% and GPT2 inhibitor inactive.
`CN1CC2(CCN(C(=O)CC3CCCC3)CC2)CC1CN1CCOCC1` (configuration not stated) gave HEK cytotox -7%, 3T3 cytotox -23% and GPT2 inhibitor inactive.
`O=C(c1ccc(-c2cccs2)cc1)N1CCC(N[S+](=O)([O-])c2cccs2)CC1` gave HEK cytotox 45µM*, 3T3 cytotox inconclusive and GPT2 inhibitor inconclusive.
`CN(C)C(=O)N1CCCC(C(=O)N2CCC(c3ccccc3)CC2)C1` (configuration not stated) gave HEK cytotox -9%, 3T3 cytotox -7% and GPT2 inhibitor 2%.
Screening CN1c2cc(C(=O)Nc3cccc(OC(F)(F)F)c3)ccc2C(=O)N2CCCC21 (configuration not stated) returned FLuc inh inactive, HEK cytotox inconclusive, 3T3 cytotox 35µM*, NPR1 antag -5% and GPT2 inhibitor inactive.
Screening Fc1ccc(-c2cnc3n2C[C@H](CNCc2ccc4c(c2)OCO4)OC3)cc1 returned FLuc inh inactive, HEK cytotox 100µM*, 3T3 cytotox 89µM*, NPR1 antag inconclusive and GPT2 inhibitor 4%[88.5 µM].
Screening CCc1cc(=O)n(CC(=O)N2CCN(c3ccc(F)cc3)CC2)c(N2CCOCC2)n1 returned FLuc inh inactive, HEK cytotox 25µM*, 3T3 cytotox inconclusive, NPR1 antag -16% and GPT2 inhibitor 2%.
`CN(Cc1cccc(CCN)c1)Cc1cnn(-c2ccc(F)cc2)c1` gave FLuc inh inactive, HEK cytotox inconclusive, 3T3 cytotox 45µM*, NPR1 antag 1% and GPT2 inhibitor inactive.
Screening O=C(NCc1ccccc1)C1CCN(Cc2ccccc2-c2cccnc2)CC1 returned HEK cytotox -2%, 3T3 cytotox -17% and GPT2 inhibitor 2%.
Screening O=C(c1cccs1)N1CCCN(c2cc(-c3ccc(Cl)cc3)[nH]n2)CC1 returned FLuc inh inconclusive, HEK cytotox 45µM*, 3T3 cytotox inconclusive, NPR1 antag inconclusive and GPT2 inhibitor inactive.
For O=C(Cc1c[nH]c2ncc(-c3cccc(CO)c3)cc12)N1CCOCC1 the results were FLuc inh inactive, HEK cytotox inconclusive, 3T3 cytotox inconclusive, NPR1 antag -22%[70.6 µM] and GPT2 inhibitor -25%[88.5 µM].
For Cc1ccc(-c2noc([C@@H]3C[C@H](NC(=O)Nc4cccc(F)c4)CN3C)n2)cc1 the results were FLuc inh 63µM*, HEK cytotox 63µM*, 3T3 cytotox inconclusive, NPR1 antag inconclusive and GPT2 inhibitor 0%[88.5 µM].
Screening COCCN1CCCCCC(O)c2cc(C(=O)N3CCN(c4cccc(OC)c4)CC3)ccc21 (configuration not stated) returned FLuc inh inactive, HEK cytotox 40µM*, 3T3 cytotox inconclusive, NPR1 antag -5% and GPT2 inhibitor inactive.
For CNC(=O)C1CCCN1Cc1cccc(-c2ccc(C)c(Cl)c2)c1 (configuration not stated) the results were HEK cytotox 25µM* and 3T3 cytotox 35µM*.
O[C@H]1[C@H](NCc2ccc(-c3ccccc3)cc2)[C@H]2CO[C@H](O2)[C@@H]1Sc1ccccc1 was read as FLuc inh inactive, HEK cytotox 40µM*, 3T3 cytotox 63µM*, NPR1 antag inconclusive and GPT2 inhibitor -27%[88.5 µM].

Bioassay records as filed in PubChem.
